Here are results for ten compounds from PubChem BioAssay.

Inconclusive results are not listed. Activity calls are given as the source filed them.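 How the source made its calls, unless noted: active means viability at or below 10% of carrier control in both of two separate runs; inconclusive means viability at or below 10% in only one of the two runs; inactive means the rest.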

A short description of test [1]: SK-BR-3 cell growth inhibitors, pilot screen, 24 h, human (AID 572).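 Further: compound exposure lasted between 18 and 24 h rather than exactly 24 h; 100% = carrier-treated control wells.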 As to conditions: SK-BR-3 viability, CellTiter-Glo luminescence, at 10 µM, stronger effect = lower value. For orientation: In ATP-based viability assays light output follows the ATP content of the culture.
Test [2] in a line: HUVEC growth inhibition – cell-based, human, primary screen (AID 575;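 active means viability at or below 30% in both replicate assays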;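 further: 100% = median of untreated cell wells with 0.1% DMSO on each plate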). As to conditions: HUVEC proliferation, CellTiter-Glo luminescence, 72 h; at 10 µM; stronger effect = lower value.
A short description of test [3]: growth inhibitors of H69AR lung tumor, primary screen, human, duplicate replicates (AID 580;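 active means viability at or under a set limit in both replicates, limit being median viability minus 3 SD, cut at about 48% in these data, passing the limit was not always enough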;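 further: 100% = mean luminescence of untreated wells and 0% = no signal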). As to conditions: H69AR lung tumor cells viability, ATP luminescence, 72 h; at 10 µM; stronger effect = lower value.
Test [4] is described as follows: reversal of MRP1-mediated doxorubicin resistance, pilot screen, H69AR cells, doxorubicin co-treatment (AID 601;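 active means viability loss from added drug above about 55%, and viability with drug at most 40%, in both replicates, limit read from the data, passing the limit was not always enough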). As to conditions: CellTiter-Glo, 72 h, at 10 µM; for differential viability (reversal): stronger effect = higher value.
The nature of test [5]: 384-well plate pilot, post-Golgi transport modulator project, inhibition of yeast transport mutant growth (AID 636; in the data active means inhibition above about 31%). As to conditions: absorbance 615 nm, about 18 h, stronger effect = higher value.
Test [6] can be described thus: growth suppression of yeast trafficking mutant, preliminary HTS, modulators of trafficking downstream of Golgi apparatus project, 1536-format plate, OD 615 nm (AID 637; in the data active means inhibition above about 30%). As to conditions: yeast transport mutant growth, absorbance 615 nm, 18 h; stronger effect = higher value.
The nature of test [7]: OD615 S. cerevisiae growth inhibition, permissive medium, pilot counter-assay, permissive growth control for S. cerevisiae lifespan shortening project (AID 705;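 active means growth inhibition above 25% in both replicates, a cutoff set 3 SD above the mean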). As to conditions: OD615, 24 h, at 10 µM, stronger effect = higher value.
Test [8] in a line: Restrictive medium S. cerevisiae growth inhibition, OD615, pilot screen of yeast lifespan reduction project, restrictive growth control (AID 706;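 active means growth inhibition above a set limit, 3 SD over mean compound inhibition, in both replicates, cut at about 43% in these data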;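 further: modified DeaD lifespan yeast strain shifted to restrictive glucose medium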). As to conditions: OD615, 48 h, at 10 µM, stronger effect = higher value.
Test [9] in a line: viability gain of MRP-1-high H69AR cells under doxorubicin, pilot screen, MRP-1 activator project, CellTiter-Glo, duplicate (AID 807;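 active means viability increase at or above a cutoff of the median across tested compounds plus 3 SD, cut at about 8.5% in these data, passing the limit was not always enough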;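 further: compound pretreatment 18-22 h then 72 h combined with doxorubicin; 0% = doxorubicin alone and 100% = vehicle without doxorubicin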). As to conditions: H69AR viability with doxorubicin, CellTiter-Glo luminescence; at 10 µM; stronger effect = higher value.
Test [10] in a line: growth suppression of beta-catenin knockout HCT116, pilot screen, human colon tumor cells (AID 823;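 active means cell viability at or below a set limit in both duplicate runs, the limit being the all-compound median minus 4 SD, cut at about 23% in these data, passing the limit was not always enough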;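 further: 0% = wells killed by 20 µM Hyamine and 100% = untreated DMSO cell wells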). As to conditions: CellTiter-Glo, 60 h, at 10 µM, stronger effect = lower value.
The nature of test [11]: growth suppression of PTEN-deleted HCT116, pilot screen, cell-based, HCT116 clonal line, CellTiter-Glo (AID 824;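 active means viability at or below 27.92% in each of two runs, the all-compound median minus 4 SD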;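 further: 0% = 20 µM Hyamine control and 100% = vehicle cell control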). As to conditions: 60 h, at 10 µM, stronger effect = lower value.
The nature of test [12]: inhibitors of the yeast RAM network, pilot screen, dse1pr::URA3 reporter, 5-FOA selection (AID 869;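 active means inhibition over a set limit, the all-compound mean plus 3 SD, in both replicate runs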;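 further: 0% = DMSO wells with no growth and 100% = 10 µM 1-NA-PP1 with full growth; RAM network block rescues cells from 5-FOA so hits raise OD615 growth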). As to conditions: S. cerevisiae dse1pr::URA3 5-FOA growth, OD615, 2 d; at 10 µM; stronger effect = higher value; strain carries analog-sensitive mutant Cbk1 kinase.
Test [13] can be described thus: RAM signaling pathway blockade in yeast – S. cerevisiae, Pdr1DBD-CYC8 efflux-inhibited sensitized strain, primary screen (AID 1298;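 active means RAM network inhibition above 8.4% in each of two replicates, 3 SD over the compound average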;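 further: 0% = DMSO untreated cells without growth and 100% = 10 µM 1-NA-PP1 full growth; higher means more yeast growth rescued from 5-FOA killing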). As to conditions: S. cerevisiae cbk1-as DSE1-URA3 strain, 5-FOA growth OD615, 2 d; at 50 µM; stronger effect = higher value.
Where [14] appears, read: H69AR cells + 2 uM doxorubicin, measured here: viability with 2 uM doxorubicin, stronger effect = lower value.
The mark [15] stands for this setting: H69AR cells, compound alone cytotoxicity.

Take `O=C(/C=C/N1CCOCC1)c1ccc(-c2ccccc2)cc1`: the viability – broadly, a read-out of living cells in per cent, often relative to untreated cells – is 104% (inactive) in [1]; 81.8% (inactive) in [2]; 89.5% (inactive) in [3]; 81.8% in test [4] (setting [14]); 89.5% in [4] (setting [15]); 88.4% (inactive) in [10]. Besides, the viability in [11] was 80.6% (inactive). The differential viability (reversal) in test [4] (H69AR cells + 2 uM doxorubicin) was 7.73% (inactive). Moreover, the figures for the inhibition in [5], in test [6] and in test [12] were -5.07% (inactive), -2% (inactive) and -0.475% (inactive), respectively. Besides, the growth inhibition is 99.4% (active) in test [7] and 100% (active) in test [8]. Besides, in test [9], the viability increase is -1.77% (inactive). The RAM network inhibition in test [13] is -1.36% (inactive).
On to `CCc1c(C)n([O-])c2c([n+]1=O)CCC2`, for which the viability was 104% (inactive) in [1]; 89.2% (inactive) in [2]; 103% (inactive) in [3]; 97% in [4] (setting [14]); 103% in test [4] (setting [15]); 99.4% (inactive) in test [10]. Besides, the viability in [11] is 102% (inactive). Moreover, the differential viability (reversal) in test [4] (H69AR cells + 2 uM doxorubicin) was 5.73% (inactive). Further, the inhibition (commonly the change of the read-out against control, counted positive when it falls) is -5.54% (inactive) in test [5], -2.62% (inactive) in [6] and 0.88% (inactive) in test [12]. Also, the growth inhibition is -8.65% (inactive) in test [7] and -5.88% (inactive) in test [8]. In addition, in test [9], the viability increase is -0.78% (inactive). Besides, the RAM network inhibition in test [13] was 3.44% (inactive).
For the compound `O=C(COc1ccc(F)cc1)Nc1ccc(-n2cnnn2)cc1`, the viability in [1] is 103% (inactive); in test [2], 107% (inactive); in [3], 93.1% (inactive); in test [4] (setting [14]), 81.1%; in test [4] (setting [15]), 93.1%; in [10] it was 102% (inactive). Further, the viability in [11] was 100% (inactive). In addition, the differential viability (reversal) in test [4] (H69AR cells + 2 uM doxorubicin) is 12% (inactive). In addition, the inhibition in test [5] was -4% (inactive); in test [6] it was -1.27% (inactive); in [12], 0.61% (inactive). The values for the growth inhibition in test [7] and in test [8] were 2.42% (inactive) and 2.31% (inactive), respectively. Also, the viability increase in test [9] is 3.62% (inactive). The RAM network inhibition in test [13] was 0.57% (inactive).
`O=C(Nc1ncc(Cc2ccccc2)s1)C1CCCO1` (stereo not given): the viability in test [1] is 91.5% (inactive); in test [2], 84.3% (inactive); in test [3], 103% (inactive); in test [4] (setting [14]) it was 92.2%; in [4] (setting [15]), 103%; in [10], 103% (inactive). Also, the viability in [11] is 103% (inactive). Besides, in test [4] (H69AR cells + 2 uM doxorubicin), the differential viability (reversal) was 10.9% (inactive). Moreover, the inhibition is -4.67% (inactive) in test [5], -9.34% (inactive) in [6] and 0.015% (inactive) in [12]. For the same compound, the growth inhibition was -14.2% (inactive) in test [7] and 3.14% (inactive) in test [8]. Also, the viability increase in [9] is 1.91% (inactive). In addition, the RAM network inhibition in test [13] was -2.16% (inactive).
For `Cc1cc(=O)oc2cc(OCC#N)ccc12`, the viability in test [1] was 112% (inactive); in test [2] it was 92.1% (inactive); in [3] it was 99.4% (inactive); in test [4] (setting [14]), 93.3%; in test [4] (setting [15]), 99.4%; in test [10] it was 106% (inactive). The viability in test [11] is 96.1% (inactive). In addition, the differential viability (reversal) in test [4] (H69AR cells + 2 uM doxorubicin) was 6.12% (inactive). The results for the inhibition in [5], in test [6] and in test [12] were -5.07% (inactive), 1.33% (inactive) and 0.155% (inactive), respectively. Besides, the growth inhibition in test [7] is -4.47% (inactive); in test [8], -4.6% (inactive). Also, the viability increase in test [9] is 1.11% (inactive). Also, the RAM network inhibition in test [13] is 3.55% (inactive).
As for `Cc1cc(C)nc(SCc2ccc3nonc3c2)n1`, the viability is 99% (inactive) in [1]; 89.9% (inactive) in test [2]; 89.2% (inactive) in test [3]; 73.5% in test [4] (setting [14]); 89.2% in test [4] (setting [15]); 96.3% (inactive) in test [10]. Further, in test [11], the viability is 98% (inactive). The differential viability (reversal) in [4] (H69AR cells + 2 uM doxorubicin) was 15.7% (inactive). The values for the inhibition in test [5], in test [6] and in test [12] were -6.53% (inactive), -0.18% (inactive) and 0.535% (inactive), respectively. In addition, the growth inhibition is -9.08% (inactive) in test [7] and -6.27% (inactive) in test [8]. Further, in test [9], the viability increase is -0.41% (inactive). Besides, in [13], the RAM network inhibition is 3.64% (inactive).
Turning to `CCOC(=O)N1CCN(C(=O)c2cnn(-c3ccccc3)c2NC(=O)c2ccccc2F)CC1`, the viability in [1] is 102% (inactive); in [2], 98.8% (inactive); in test [3], 92% (inactive); in [4] (setting [14]), 80%; in test [4] (setting [15]), 92%; in [10] it was 99.4% (inactive). Besides, the viability in [11] is 102% (inactive). Moreover, the differential viability (reversal) in [4] (H69AR cells + 2 uM doxorubicin) was 12% (inactive). The inhibition was -4% (inactive) in [5], -0.73% (inactive) in [6] and -0.065% (inactive) in test [12]. Further, the growth inhibition in test [7] was 0.625% (inactive); in test [8], -2.95% (inactive). In [9], the viability increase was -1.55% (inactive). Besides, in [13], the RAM network inhibition is 1.56% (inactive).
In the case of `Cn1c(CSc2nc3ccccc3s2)nnc1SCC(=O)NCCN1CCOCC1`, the viability in test [1] was 75% (inactive); in test [2], 97.6% (inactive); in test [3] it was 98.5% (inactive); in test [4] (setting [14]), 102%; in test [4] (setting [15]) it was 98.5%; in [10], 92.9% (inactive). Besides, the viability in [11] was 86.7% (inactive). Further, the differential viability (reversal) in test [4] (H69AR cells + 2 uM doxorubicin) is -3.51% (inactive). Moreover, the inhibition in test [5] was 2.67% (inactive); in test [6], 10% (inactive); in test [12], 0.27% (inactive). The growth inhibition was 7.95% (inactive) in [7] and 32.4% (inactive) in test [8]. The viability increase in [9] is -3.43% (inactive). For the same compound, in test [13], the RAM network inhibition was 3.17% (inactive).
Turning to `CCOC(=O)c1cc(NC(=O)SCC(=O)O)c(C)nc1C`, the viability was 82% (inactive) in [1]; 123% (inactive) in test [2]; 88.1% (inactive) in [3]; 85.4% in test [4] (setting [14]); 88.1% in test [4] (setting [15]); 96.1% (inactive) in [10]. In addition, in [11], the viability is 101% (inactive). Further, the differential viability (reversal) in test [4] (H69AR cells + 2 uM doxorubicin) was 2.72% (inactive). Further, the values for the inhibition in [5], in test [6] and in test [12] were 2.34% (inactive), -1.64% (inactive) and 0.56% (inactive), respectively. The growth inhibition in [7] was 0.31% (inactive); in [8], 0.73% (inactive). The viability increase in [9] was 2.31% (inactive). For the same compound, the RAM network inhibition in test [13] is 0.38% (inactive).
As to `Clc1cccc(-c2nnc(-c3ccccc3)o2)c1`, the viability was 57% (inactive) in test [1]; 78.7% (inactive) in test [2]; 76.7% (inactive) in test [3]; 80.7% in test [4] (setting [14]); 76.7% in test [4] (setting [15]); 4.61% (active) in test [10]. Further, the viability in [11] is 21.4% (active). Moreover, the differential viability (reversal) in test [4] (H69AR cells + 2 uM doxorubicin) is -4.06% (inactive). Further, the results for the inhibition in test [5], in test [6] and in [12] were -8.92% (inactive), 0.82% (inactive) and 1.33% (inactive), respectively. For the same compound, the growth inhibition in [7] was 8.84% (inactive); in test [8] it was 3.85% (inactive). Besides, the viability increase in [9] is -6.09% (inactive). The RAM network inhibition in [13] is 0.25% (inactive).
